The values that follow come from PubChem BioAssay (NCATS).

In assay [1] the target is ATP-dependent DNA helicase Q1 (Homo sapiens) (UniProt P46063). The assay is described as follows: qHTS Validation Assay for Inhibitors of RecQ-Like Dna Helicase 1 (RECQ1) (AID 2353). The gist of the method:
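RECQ1T1 50 nM; forked duplex (20 bp + 30-nt ss tails) 200 nM, ATP 2 mM final; pH 8.0, 2 mM MgCl2, 2.5 ug/ml poly(dI-dC); 15 min compound preincubation; discontinuous kinetic read over 2 h at RT.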
For orientation: Quantitative high-throughput screening tests each substance at several concentrations.

Assay [2] can be described thus: Cytometric Cell-Based qHTS for Inhibitors of the mTORC1 Signaling Pathway in MEF (Tsc2-/-, p53-/-) Cells (AID 2660).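 Also: Tsc2 and p53 null MEFs carrying empty vector with compound for 24 h; percent of cells above a phospho-rpS6 to PI ratio cutoff in each well.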 The gist of the method:
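Immunofluorescence qHTS of rpS6 Ser235/236 phosphorylation: MEFs (Tsc2-/-, p53-/-) treated 24 h, 37 C, in DMEM + 10% FBS. Alexa-488 signal normalized to PI count, referenced to rapamycin (7.5 nM) and DMSO; PI cell number recorded for viability.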

Assay [3] is described as follows: High Content Imaging Cell-Based qHTS for Inhibitors of the mTORC1 Signaling Pathway in MEF (Tsc2-/-, p53-/-) Cells (AID 2666).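 Also: percent of cells scored positive for phospho-rpS6 Ser235/236 immunostaining by imaging.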 The note with it: at 38.3 µM (top of the series). Put shortly:
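Inhibition of rpS6 phosphorylation is measured by immunofluorescence imaging in empty-vector Tsc2-/-, p53-/- mouse embryonic fibroblasts after 24 hrs compound exposure at 37 degree Celsius. Results are reported as % positive cells per well.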

Assay [4] can be described thus: High Content Imaging Cell-Based qHTS for Inhibitors of the mTORC1 Signaling Pathway in MEF Cells (AID 2667).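 Also: Tsc2-/- p53-/- MEFs stably re-expressing wild-type Tsc2 exposed 24 h.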 The gist of the method:
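Fixed-cell imaging of phospho-S6 (Ser235/236, Alexa-488) after 24 hrs of compound treatment at 37 degree Celsius. Signal was normalized to Hoechst, and thresholds from the highest and lowest wells split cells into % active versus % non-active.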

The target in assay [5] is Ubiquitin carboxyl-terminal hydrolase 2 (Homo sapiens) (UniProt O75604). The assay is described as follows: qHTS Validation Assay for Inhibitors of Ubiquitin-specific Protease USP2a Using CHOP2 as the Reporter (AID 463106). The gist of the method: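 Inhibition is expressed relative to NEM as the full-inhibition control, with concentration-response curves classed by fit quality, magnitude and activity. Enzyme (USP2 core, 10nM) meets 25nM Ub-CHOP2 after compound preincubation; readings are taken at 60min.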
Ubiquitin carboxyl-terminal hydrolase 2 (Homo sapiens), sequence (O75604 whole entry, looked up): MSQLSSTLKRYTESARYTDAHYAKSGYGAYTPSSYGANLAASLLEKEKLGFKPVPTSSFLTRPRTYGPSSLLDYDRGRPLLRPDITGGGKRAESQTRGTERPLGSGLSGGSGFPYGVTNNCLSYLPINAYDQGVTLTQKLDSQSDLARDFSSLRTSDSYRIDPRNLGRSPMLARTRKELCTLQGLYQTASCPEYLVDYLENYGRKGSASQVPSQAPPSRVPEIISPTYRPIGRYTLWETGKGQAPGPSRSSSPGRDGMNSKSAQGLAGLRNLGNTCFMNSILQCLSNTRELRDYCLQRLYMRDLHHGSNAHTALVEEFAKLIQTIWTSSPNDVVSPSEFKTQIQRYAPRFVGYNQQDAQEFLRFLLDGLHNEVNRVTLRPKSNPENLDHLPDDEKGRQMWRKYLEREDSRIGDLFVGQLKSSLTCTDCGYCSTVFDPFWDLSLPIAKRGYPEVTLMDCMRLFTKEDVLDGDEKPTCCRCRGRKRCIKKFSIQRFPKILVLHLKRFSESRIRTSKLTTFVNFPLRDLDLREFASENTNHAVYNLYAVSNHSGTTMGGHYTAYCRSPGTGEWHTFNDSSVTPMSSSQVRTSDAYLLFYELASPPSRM

The target of assay [6] is DNA polymerase III PolC-type (Bacillus subtilis (strain 168)) (UniProt P13267). The assay is described as follows: qHTS Validation Assay for the Inhibitors of DNA Replication in Gram-Positive Bacteria (AID 485295). Also: potency is read from the fitted curve at half-maximal effect. The gist of the method: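 Primed replication of single-stranded M13Gori by a four-protein B. subtilis holoenzyme is measured at room temperature. Double-stranded product is quantified by PicoGreen fluorescence after an EDTA stop; inhibition is scaled between DMSO and EDTA controls.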
DNA polymerase III PolC-type (Bacillus subtilis (strain 168)), sequence (P13267 whole entry, looked up): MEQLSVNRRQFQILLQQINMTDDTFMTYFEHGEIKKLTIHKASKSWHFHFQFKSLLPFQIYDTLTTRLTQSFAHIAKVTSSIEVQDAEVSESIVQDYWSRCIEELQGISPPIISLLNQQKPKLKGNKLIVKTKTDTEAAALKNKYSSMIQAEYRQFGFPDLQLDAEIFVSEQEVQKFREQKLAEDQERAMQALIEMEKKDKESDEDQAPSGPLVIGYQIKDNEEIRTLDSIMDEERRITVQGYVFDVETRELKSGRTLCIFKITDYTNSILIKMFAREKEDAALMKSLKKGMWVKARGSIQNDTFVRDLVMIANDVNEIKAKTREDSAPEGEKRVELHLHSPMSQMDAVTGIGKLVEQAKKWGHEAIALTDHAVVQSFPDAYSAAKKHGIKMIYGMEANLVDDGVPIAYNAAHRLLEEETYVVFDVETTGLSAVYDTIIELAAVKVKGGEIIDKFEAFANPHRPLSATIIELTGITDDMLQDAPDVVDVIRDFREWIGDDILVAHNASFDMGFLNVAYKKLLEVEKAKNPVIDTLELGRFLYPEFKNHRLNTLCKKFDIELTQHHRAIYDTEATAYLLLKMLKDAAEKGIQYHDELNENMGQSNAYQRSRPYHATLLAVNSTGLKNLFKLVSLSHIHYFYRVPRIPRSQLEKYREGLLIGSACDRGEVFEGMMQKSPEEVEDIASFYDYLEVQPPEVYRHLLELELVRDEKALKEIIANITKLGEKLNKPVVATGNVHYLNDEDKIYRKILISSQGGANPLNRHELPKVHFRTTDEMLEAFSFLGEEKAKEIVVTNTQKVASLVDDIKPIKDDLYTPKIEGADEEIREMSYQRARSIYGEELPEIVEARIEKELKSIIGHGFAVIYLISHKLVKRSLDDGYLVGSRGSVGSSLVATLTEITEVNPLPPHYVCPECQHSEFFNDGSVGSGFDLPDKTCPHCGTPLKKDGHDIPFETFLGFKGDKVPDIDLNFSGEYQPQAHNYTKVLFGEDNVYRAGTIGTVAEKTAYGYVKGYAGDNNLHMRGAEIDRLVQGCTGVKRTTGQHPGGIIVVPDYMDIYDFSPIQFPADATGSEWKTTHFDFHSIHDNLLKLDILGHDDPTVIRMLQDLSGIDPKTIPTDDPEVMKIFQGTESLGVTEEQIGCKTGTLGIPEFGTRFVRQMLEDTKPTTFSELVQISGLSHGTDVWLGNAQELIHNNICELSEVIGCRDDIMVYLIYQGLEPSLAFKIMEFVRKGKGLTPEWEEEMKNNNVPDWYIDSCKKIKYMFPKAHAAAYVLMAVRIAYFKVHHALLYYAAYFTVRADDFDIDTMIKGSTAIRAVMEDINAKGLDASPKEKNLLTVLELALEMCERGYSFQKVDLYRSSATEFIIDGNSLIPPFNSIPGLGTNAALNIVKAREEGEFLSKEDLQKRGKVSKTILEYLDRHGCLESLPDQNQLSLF

Assay [7] has as its target Tumor susceptibility gene 101 protein (Homo sapiens) (UniProt Q99816). The assay is described as follows: qHTS Validation Assay for Iinhibitors of HIV-1 Budding by Blocking the Interaction of PTAP/TSG101 (AID 485342; calls by dose curve). Put shortly:
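Fluorescence anisotropy measured PTAP-Tsg101 interaction. Final concentrations were 10 uM protein domain and 50 nM labeled peptide, equilibrated 20 min at room temperature.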

A short description of assay [8]: qHTS Validation Assay to Find Inhibitors of Chronic Active B-Cell Receptor Signaling (AID 485345; active = well fitted curve in the direction sought with a large enough effect in the main read-out, with a control signal flat, not every such curve was filed as active). The gist of the method: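 TMD8 ABC-DLBCL cells with dox-inducible green luciferase–IκBα fusion and red native luciferase; compounds 46 uM–3 nM, 4 h at 37C with doxycycline in 0.5% FBS IMDM. Green/red ratio normalized to basal and 10 uM MG-132.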
In assay [9] the target is Beta-2 adrenergic receptor (Homo sapiens) (UniProt P07550). The assay is described as follows: qHTS validation assay of beta-arrestin-biased ligands of beta2-adrenergic receptor (AID 485366). Put shortly: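 Agonism was measured as beta-arrestin recruitment to recombinant beta2-AR, releasing tTA to drive luciferase. Cells were exposed for 18 hr at 37 degrees C to a series up to 46 microM. %Activity from corrected luminescence gave concentration-response curves.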
Beta-2 adrenergic receptor (Homo sapiens), sequence (P07550 whole entry, looked up): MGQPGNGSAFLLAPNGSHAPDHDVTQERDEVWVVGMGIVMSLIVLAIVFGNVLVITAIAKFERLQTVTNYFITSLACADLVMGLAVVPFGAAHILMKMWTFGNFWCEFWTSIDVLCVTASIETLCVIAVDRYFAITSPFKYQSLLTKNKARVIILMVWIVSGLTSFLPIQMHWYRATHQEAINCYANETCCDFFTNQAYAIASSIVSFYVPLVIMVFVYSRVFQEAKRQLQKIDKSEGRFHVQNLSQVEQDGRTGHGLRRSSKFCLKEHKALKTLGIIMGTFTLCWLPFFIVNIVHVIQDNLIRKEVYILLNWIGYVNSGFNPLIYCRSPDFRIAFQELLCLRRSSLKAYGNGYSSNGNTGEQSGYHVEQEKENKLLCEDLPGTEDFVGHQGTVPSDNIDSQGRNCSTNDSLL

The target of assay [10] is ATP-dependent 6-phosphofructokinase (Trypanosoma brucei brucei) (UniProt O15648). The experiment in a line: qHTS Validation Assay to Find Inhibitors of T. brucei phosphofructokinase (AID 485368). The note with it: outcome: dose series up to 57.5 µM. The gist of the method: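 ADP-Glo luminescence, two-step: residual ATP depleted, then ADP converted to ATP for luciferase. Enzyme 1.25 nM, F6P 0.5 mM, ATP 0.1 mM, pH 8.0 TEA buffer, 45 min RT. Curves fitted and classed by quality and efficacy.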
ATP-dependent 6-phosphofructokinase (Trypanosoma brucei brucei), sequence (O15648 whole entry, looked up): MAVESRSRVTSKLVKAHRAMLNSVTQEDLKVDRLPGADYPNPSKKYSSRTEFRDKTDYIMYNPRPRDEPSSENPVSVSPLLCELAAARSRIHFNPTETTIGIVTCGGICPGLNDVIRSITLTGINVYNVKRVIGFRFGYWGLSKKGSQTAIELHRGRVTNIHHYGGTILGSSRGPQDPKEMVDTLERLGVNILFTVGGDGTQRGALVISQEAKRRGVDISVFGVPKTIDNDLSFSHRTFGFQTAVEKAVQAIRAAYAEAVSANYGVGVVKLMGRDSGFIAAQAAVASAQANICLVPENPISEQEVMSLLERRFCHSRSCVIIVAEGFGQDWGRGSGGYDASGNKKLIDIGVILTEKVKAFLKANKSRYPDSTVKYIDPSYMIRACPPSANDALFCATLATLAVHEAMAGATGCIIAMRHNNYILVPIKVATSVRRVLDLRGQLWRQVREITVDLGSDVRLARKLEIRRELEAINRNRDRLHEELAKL

A short description of assay [11]: Quantitative high throughput screen for delayed death inhibitors of the malarial parasite plastid, 96 hour incubation (AID 488745). Also: nearly all actives have a fitted effect of over 70% in size. Also: potency is read from the fitted curve at half-maximal effect. The gist of the method:
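Readout is firefly luciferase luminescence from an integrated reporter in P. falciparum; lower signal marks inhibited growth. Cultures at 2% hematocrit and 0.1% parasitemia were treated with compound across two generations (96 h, 37 C, 5% CO2).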

Assay [12] can be described thus: Quantitative high throughput screen for delayed death inhibitors of the malarial parasite plastid, 48 hour incubation (AID 488752). Also: nearly all actives have a fitted effect of over 65% in size. Also: potency is read from the fitted curve at half-maximal effect. The gist of the method: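 First, compound was pinned into RPMI 1640 medium containing 0.5% Albumax. Next, reporter-parasite-infected erythrocytes were added to 2% hematocrit and 0.1% parasitemia. After 48 h at 37 C under 5% CO2, luciferase detection reagent was added and luminescence read.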

Assay [13] deals with Thioredoxin reductase 1, cytoplasmic (Rattus norvegicus) (UniProt O89049). The experiment in a line: qHTS Assay for Substrates of Mammalian Selenoprotein Thioredoxin Reductase 1 (TrxR1) (AID 488772).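 Also: a drop in NADPH fluorescence below the no-compound background marks a TrxR1 substrate.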 The gist of the method:
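In this dual-purpose format, potential substrates are identified from the first fluorescence read after selenite addition, not from the 8-minute delta. Rat enzyme is preincubated with NADPH and then with compound at ~22 deg C.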

For assay [14] the target is unchanged. The assay is described as follows: qHTS Assay for Inhibitors of Mammalian Selenoprotein Thioredoxin Reductase 1 (TrxR1) (AID 488773).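 Also: drop in NADPH fluorescence over an 8 min run after selenite addition; nearly all actives have a fitted effect of over 40% in size.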 To be noted: Potency: inhibition. The gist of the method: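 Inhibition is scored from the loss of NADPH fluorescence between first and last reads of an 8-min kinetic run. Selenite (400 uM) was the substrate, added after 15 min compound preincubation at room temperature.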

Assay [15] deals with Flap endonuclease 1 (Homo sapiens) (UniProt P39748). The experiment in a line: qHTS Validation Assay for the Inhibitors of Human Flap endonuclease 1 (FEN1) (AID 488816). Put shortly: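 Steps: add FEN1 (10 nM reagent) or buffer only; pin compounds; hold 15 min at room temperature; start with substrate, 50 nM final; read at 0 and 15 min; correct, normalize and fit a four-parameter Hill curve.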
Flap endonuclease 1 (Homo sapiens), sequence (P39748 whole entry, looked up): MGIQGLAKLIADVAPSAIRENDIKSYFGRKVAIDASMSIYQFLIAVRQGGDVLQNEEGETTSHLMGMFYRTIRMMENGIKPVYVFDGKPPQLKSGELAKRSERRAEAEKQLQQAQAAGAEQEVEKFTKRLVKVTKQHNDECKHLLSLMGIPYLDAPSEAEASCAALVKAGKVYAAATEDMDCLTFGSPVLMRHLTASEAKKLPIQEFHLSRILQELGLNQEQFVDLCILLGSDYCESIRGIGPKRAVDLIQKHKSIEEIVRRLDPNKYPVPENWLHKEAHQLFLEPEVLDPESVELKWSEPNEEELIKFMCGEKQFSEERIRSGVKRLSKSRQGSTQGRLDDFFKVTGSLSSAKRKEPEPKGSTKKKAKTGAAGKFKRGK

Assay [16] can be described thus: Cytometry Cell-Based qHTS for Inhibitors of the mTORC1 Signaling Pathway in MEF cells (AID 2668).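 Also: Tsc2-/- p53-/- mouse embryonic fibroblasts stably re-expressing wild-type Tsc2; percent cells positive for phospho-rpS6 Ser235/236 relative to propidium iodide stain.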 Put shortly: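 Pathway inhibition in WT Tsc2-rescued Tsc2-/-, p53-/- MEFs is measured as the Alexa-488 phospho-rpS6 to propidium iodide intensity ratio after 24 hrs of compound at 37 degree Celsius. PI-stained cell number gives viability.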
Assay [17] can be described thus: Validation screen for small molecules that induce DNA re-replication in MCF 10A normal breast cells (AID 463097). Also: nearly all actives have a fitted effect of over 60% in size. Also: potency is read from the fitted curve at half-maximal effect. The gist of the method: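 DNA re-replication was detected as a rise in nuclei with elevated Hoechst fluorescence after a 48 hr compound exposure of MCF 10A cells at 37 C.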
The target of assay [18] is RecQ-like DNA helicase BLM (Homo sapiens) (UniProt P54132). The experiment in a line: qHTS Validation Assay for Inhibitors of Bloom's syndrome helicase (BLM) (AID 2364). Also: potency is read from the fitted curve at half-maximal effect. Put shortly: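 BLM 50 nM in 25 mM Tris-HCl pH 8.0, 5 mM NaCl, 2 mM MgCl2, 1 mM DTT, 0.01% Tween-20, 2.5 ug/ml poly(dI-dC); 15 min cpd preinc, RT. Start: 200 nM forked DNA + 2 mM ATP (final). TAMRA read, 2 reads 2 h apart.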

Assay [19] addresses Ferritin light chain (Equus caballus) (UniProt P02791). The assay is described as follows: qHTS Validation Assay for Identification of Novel General Anesthetics (AID 2323). Put shortly: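 Apoferritin from horse spleen (10 uM) was mixed with 1-aminoanthracene at 50% saturation in PBS, then compounds were added. After 10 min at room temperature, fluorescence was read (ex 380 nm, em 535 nm) and normalized to free-probe and complex controls.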

Records with an inconclusive call do not appear. Calls of active or inactive are those of the source. Unless noted, calls follow the shape of the dose curve; as a rule, active = well fitted curve in the direction sought with a large enough effect; inconclusive = small, poorly fitted or top-dose-only effect, or another doubt; inactive = no such curve, though single readings can be large; an effect the other way counts as inactive or inconclusive.

Thioredoxin reductase 1, cytoplasmic (Rattus norvegicus), sequence (O89049 whole entry, looked up): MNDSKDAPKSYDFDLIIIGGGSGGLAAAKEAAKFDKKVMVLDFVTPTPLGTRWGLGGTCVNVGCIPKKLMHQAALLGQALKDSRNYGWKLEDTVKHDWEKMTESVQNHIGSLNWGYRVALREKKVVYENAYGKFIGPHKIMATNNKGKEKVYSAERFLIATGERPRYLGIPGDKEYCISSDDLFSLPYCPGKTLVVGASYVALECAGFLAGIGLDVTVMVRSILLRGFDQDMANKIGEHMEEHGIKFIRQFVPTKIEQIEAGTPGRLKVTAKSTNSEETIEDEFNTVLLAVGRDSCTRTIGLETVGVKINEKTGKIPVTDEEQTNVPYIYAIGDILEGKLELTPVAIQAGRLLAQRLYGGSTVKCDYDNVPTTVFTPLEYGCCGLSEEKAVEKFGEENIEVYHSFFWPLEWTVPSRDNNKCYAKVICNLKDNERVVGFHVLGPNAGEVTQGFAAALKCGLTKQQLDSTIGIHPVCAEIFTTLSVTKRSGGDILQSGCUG
Tumor susceptibility gene 101 protein (Homo sapiens), sequence (Q99816 whole entry, looked up, the tested form may be a part): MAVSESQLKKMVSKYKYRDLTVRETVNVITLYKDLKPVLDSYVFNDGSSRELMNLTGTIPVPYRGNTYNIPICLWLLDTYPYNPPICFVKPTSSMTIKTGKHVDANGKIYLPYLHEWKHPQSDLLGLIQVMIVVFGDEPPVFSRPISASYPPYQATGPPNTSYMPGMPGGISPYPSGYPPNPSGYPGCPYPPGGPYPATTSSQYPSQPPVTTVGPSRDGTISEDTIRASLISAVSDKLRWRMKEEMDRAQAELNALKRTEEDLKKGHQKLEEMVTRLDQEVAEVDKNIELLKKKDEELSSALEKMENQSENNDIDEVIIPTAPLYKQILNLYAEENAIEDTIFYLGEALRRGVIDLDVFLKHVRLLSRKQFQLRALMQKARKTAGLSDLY
Ferritin light chain (Equus caballus), sequence (P02791 2-175 limits assumed): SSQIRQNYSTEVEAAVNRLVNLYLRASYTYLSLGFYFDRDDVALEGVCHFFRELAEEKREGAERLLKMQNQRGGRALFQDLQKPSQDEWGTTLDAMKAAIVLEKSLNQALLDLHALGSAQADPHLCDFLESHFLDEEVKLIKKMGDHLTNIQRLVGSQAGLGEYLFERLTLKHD

Regarding `OC(CN1CCC(Cc2ccc(F)cc2)CC1)c1ccc(Cl)cc1` (centres undefined), the result in [1], in assay [2], in assay [3], in assay [4], in assay [5] and in [7] was inactive. For the same molecule, the molecule was called inactive in assay [8], in assay [9], in assay [10] and in [13]. The Potency result in assay [6], in [14] and in assay [15] was “inactive” throughout. Besides, the Potency in assay [11] is 2.94 µM (active); in [12] it was 3.29 µM (active).

For `c1ccc([C@H]2CN3CCSC3=N2)cc1`, the call in [1], in [2], in [3], in assay [4], in assay [16] and in assay [5] was inactive. Also, the outcome in assay [7], in assay [8], in [9] and in [13] was inactive. In addition, the Potency result in assay [17], in [6], in [11], in assay [12], in [14] and in [15] was “inactive” in each case.

With `Oc1ccc(C2CNCCc3c2cc(O)c(O)c3Cl)cc1` (centres undefined), the Potency in assay [18] is 35.5 µM (active). The result in [2], in assay [3], in assay [4], in assay [16], in assay [5] and in assay [7] was inactive. Further, the molecule was called inactive in [8], in assay [9] and in [13]. The Potency result in assay [17] was “inactive”.

Take `Nc1nc2ccc(OC(F)(F)F)cc2s1`: the result in [19], in [1], in assay [2], in [3], in [4] and in assay [16] was inactive. For the same molecule, the molecule was called inactive in [5], in assay [7], in [9], in assay [10] and in [13]. Also, the Potency result in [6], in [14] and in [15] was “inactive” throughout.

On to `CC(C)(Sc1ccc(CCN(CCCCC2CCCCC2)C(=O)NC2CCCCC2)cc1)C(=O)O`, for which the Potency in assay [18] is 28.2 µM (active); in assay [17], 12.6 µM (active); in [6] it was 26.7 µM (active). Further, the outcome in assay [2], in [3], in assay [4], in assay [16], in assay [7] and in assay [9] was inactive. Besides, in [13], the molecule was classed as inactive. Also, the Potency result in [11], in assay [12], in assay [14] and in assay [15] was “inactive” in each case.

On to `Cc1oncc1C(=O)Nc1ccc(C(F)(F)F)cc1`, for which the molecule was classed as inactive in assay [19], in assay [1], in assay [2], in [3], in [4] and in [16]. Besides, the outcome in assay [5], in assay [7], in [9], in assay [10] and in assay [13] was inactive. The Potency entry in [6], in assay [14] and in assay [15] was “inactive” each time.

Take `Nc1nc2c(ncn2COCCO)c(=O)[nH]1`: the call in assay [19], in assay [1], in assay [2], in assay [3], in assay [4] and in assay [16] was inactive. In addition, the result in assay [7], in assay [8], in [9] and in assay [10] was inactive. Besides, the Potency result in assay [17], in assay [6], in assay [11], in [12] and in assay [14] was “inactive” each time.
